# The campaign covered roughly 69,000 compounds. About 8,600 (12%) showed an effect of 50% or more. The entries come from a sample that favours strong results as a whole.
# Tested on: Plasmodium berghei
# Experiment: Screen against P. berghei liver stage (PbLuc), transformed with Luciferase, at 10uM
# Format: functional, HepG2
# Conditions: tested at 10 uM
row,SMILES,INHIBITION [%]
1,CN(Cc1ccco1)[C@@H]1CN(C(=O)c2ccnnc2)[C@@H]2CCCO[C@H]12,41.8
2,CCn1ccnc1CN1CCN(c2cc(C)nc(C3CCCN3)c2)CC1 (stereo unspecified),11.02
3,O=C1N[C@H]2OCCC[C@H]2[C@H](c2ccccc2)N1,52.2
4,CCn1ccnc1CN(C)c1cc(N(C)C)ncn1,57.3
5,Cn1ccc(CN2CCCC23CCNCC3)n1,-12.1
6,CN1CCCC1c1cncc(C(=O)NCC2CC2)n1 (stereo unspecified),-80
7,CSC(C)(C)CNC(=O)NCc1cccc(-n2ccnc2)c1,17.2
8,CN(C)c1ccccc1C(=O)N1CCCC(c2ccc(C(=O)O)cc2)C1 (stereo unspecified),18.6
9,Cc1ccc(O[C@@H]2C[C@H]3CN(C(=O)c4cnccn4)CCN3C2)cc1,-28.8
10,O=C(CCc1cc2n(n1)CCCNC2)NCCCSC1CCCCC1,40.3
11,O=C(NCCN1CCCC1)c1cc2c(s1)CCN2C(=O)c1ccccc1,-28
12,c1csc(CN2CCC3(CCOCC3COCC3CC3)CC2)n1 (stereo unspecified),-18.2
13,Cc1cccc(C)c1OCCNC(=O)CN1CCN(C)CC1C (stereo unspecified),-17.7
14,CCN(CC(O)c1ccc(C)cc1)C(=O)NC(C)C (stereo unspecified),17.8
15,CN(C)C(=O)COc1ccccc1CNC1CCc2ncnn2C1 (stereo unspecified),33.6
16,CCOc1nnc(CN2CCN(CCOC)C(CC)C2)s1 (stereo unspecified),28.6
17,N#Cc1cccc(C(=O)N2CC[C@H]3[C@H]2CCN3CC2CCOCC2)c1,34.6
18,Cc1nccn1C1CCCN(C(=O)c2cnc[nH]2)C1 (stereo unspecified),-9.37
19,CCN1CCN(c2ccccc2NC(=O)N(C)C2CCSC2)CC1 (stereo unspecified),74.9
20,Cn1nnc(NCc2ccc(-c3ccc(Cl)cc3)o2)n1,49.7
21,CC(C)Cc1ccc(S(=O)(=O)NCCCN2CCNC(=O)C2)cc1,-20.3
22,CN(CCN1CCCCCC1)c1nccc(N2CCC(O)C2)n1 (stereo unspecified),27.6
23,COC(=O)C1CN(Cc2ccn(-c3ccc(F)cc3)n2)C[C@@H](C)O1 (stereo partly specified),16
24,N#Cc1cccc(CN2CC3(CCCCN3c3cncnc3)CC2=O)c1 (stereo unspecified),27.5
25,Cc1ccccc1C(CC(=O)N1CCc2sccc2C1)NC(N)=O (stereo unspecified),3.3
26,Cn1nc(Cn2cccc2)c2c1CN(Cc1ccoc1)C2,24.6
